# Tested on: TBK1
# Conditions: concentration: 1 μM, replicates: in singlicate; n = 1
# 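Note: KINOMEscan kinase panel screen.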
row,Compound,%Inh [%]
1,CN1CCC(n2cnc(-c3ccc(F)cc3)c2-c2ccnc(NC3CCNCC3)n2)CC1 [SB-229482],0
2,COc1cc2ncnc(Nc3ccc(OCc4ccccc4Br)c(Cl)c3)c2cc1OC.Cl [GI261590],10
3,CC(=O)Nc1n[nH]c2ncc(-c3ccccc3)cc12 [SB-548492],29
4,CNc1nccc(-c2c(-c3ccc(F)cc3)ncn2C2CCN(C)CC2)n1 [SB-222903],1
5,O=C(Nc1ccccc1F)NC1CCN(c2ccnc(Nc3ccc(F)cc3)n2)C1 (centres unmarked) [GSK1379722],0
6,O=C(NCCCN1CCCC1=O)c1cnc(NCc2cc(Cl)ccc2Cl)nc1NC1CCNCC1,12
7,O=c1cc(N2CCOCC2)nc2n(Cc3cccc(Cl)c3)ccn12 [GSK2296823],38
8,Nc1n[nH]c2nnc(-c3ccccc3)cc12 [SB-517389],6
9,O=C(Nc1n[nH]c2nc(-c3ccco3)c(Br)cc12)c1ccc(CN2CCCC2)cc1.O=C(O)[C@H](O)[C@@H](O)C(=O)O [SB-742352],13
10,Nc1nc(-c2cccnc2)c(-c2ccnc3ccccc23)s1 [GW684083],2
11,c1ccc(-c2ccc3c(-c4ccnc(Nc5ccc6c(c5)OCCO6)n4)cnn3n2)cc1 [GW818941],22
12,Nc1nc(-c2ccc3c(N)n[nH]c3c2)cc(N2CCC[C@@H](C(=O)Nc3ccccc3)C2)n1.O=C(O)C(F)(F)F.O=C(O)C(F)(F)F [GSK2288359],31
13,COC(=O)c1cccc(NC(=O)NCCNc2ccnc(Nc3ccc(F)cc3)n2)c1 [GSK1379883],16
14,COC(=O)c1c(-c2ccccc2)c2cc(Cl)ccc2c(=O)n1Cc1ccc(S(C)(=O)=O)cc1,20
15,FC(F)(F)c1ccc(-c2cc(-c3c[nH]nc3-c3ccccn3)ccn2)cc1 [GW599550],18
16,COc1ccc(NC(=O)c2ccc(-c3cc(-c4nnc(C)o4)ccc3C)cc2)cc1 [GW595885],0
17,Cl.Cl.c1ccc(-c2cc3ccncc3cc2OC2CCNCC2)cc1 [GSK1122999],21
18,CS(=O)(=O)CCNCc1nc(-c2ccc3ncnc(Nc4ccc(OCc5cccc(F)c5)c(Cl)c4)c3c2)cs1.Cl [GW583340],14

row,Compound,%Inh [%]
1,Cn1ccc2ncnc(Oc3ccc(NC(=O)Nc4cccnc4)c(Cl)c3)c21,5
2,Fc1cccc(COc2ccc(Nc3ncnc4sc(-c5ccc[nH]5)cc34)cc2Cl)c1 [GW707818],2
3,Cl.Cn1ccc(-c2cccc(Nc3ccnc4cc(-c5nccs5)ccc34)c2)n1 [GW525701],17
4,CS(=O)(=O)CCNCc1ccc(-c2ccc3ncnc(Nc4ccc(OCc5ccccc5)c(Cl)c4)c3c2)o1.Cl [GW574783],2
5,COc1ccc(Nc2nccc(N3CCC(NC(=O)Nc4ccc5c(c4)OCO5)C3)n2)cc1 (centres unmarked) [GSK1379745],18
6,Fc1cccc(COc2ccc(Nc3ncnc4nn5ccccc5c34)cc2Cl)c1 [GW689066],0
7,Cc1ccc(O)cc1Nc1cc(C(F)(F)F)nc2ccc(-c3ccncc3)cc12 [GW630823],5
8,Cl.Fc1ccccc1COc1ccc(Nc2ncnc3ccc(-c4nnc(C(F)(F)F)o4)cc23)cc1Cl [GW424170],7
9,Clc1ccc(-c2cc(-c3c[nH]nc3-c3ccccn3)ccn2)cc1 [GW681251],0
10,C[C@H]1CC[C@@H](C(=O)Nc2ccccc2)CN1c1cc(-c2ccc3c(N)n[nH]c3c2)nc(N)n1 [GSK2283293],7
11,Oc1ccc2ncnc(Nc3ccc(OCc4ccccc4)cc3)c2c1 [GI262866],0
12,N#Cc1ccc(Oc2ccc(Nc3ncnc4cc[nH]c34)cc2Cl)cc1,24
13,CC(C)(C)c1ccc(-n2cnc3c(N)ncnc32)cc1 [SKF-97263],15
14,Cc1ccc(C)c(NC(=O)NCCNc2ccnc(Nc3ccc(F)cc3)n2)c1 [GSK1379878],7
15,CCn1c(-c2ccncc2)nc2cnccc21 [SB-735216],17
16,COc1ccc(NC(=O)Nc2ccc(C)c(-c3ccc(C(=O)Nc4ccncc4)cc3)c2)cc1 [GSK1398475],6
17,Clc1cc(Nc2ncnc3cc[nH]c23)ccc1OCc1ccccn1,4

# Tested on: TEC
# Conditions: concentration: 1 μM, replicates: in singlicate; n = 1
row,Compound,%Inh [%]
1,CN1CCC(n2cnc(-c3ccc(F)cc3)c2-c2ccnc(NC3CCNCC3)n2)CC1 [SB-229482],0
2,COc1cc2ncnc(Nc3ccc(OCc4ccccc4Br)c(Cl)c3)c2cc1OC.Cl [GI261590],21
3,CC(=O)Nc1n[nH]c2ncc(-c3ccccc3)cc12 [SB-548492],1
4,CNc1nccc(-c2c(-c3ccc(F)cc3)ncn2C2CCN(C)CC2)n1 [SB-222903],10
5,O=C(Nc1ccccc1F)NC1CCN(c2ccnc(Nc3ccc(F)cc3)n2)C1 (centres unmarked) [GSK1379722],6
6,O=C(NCCCN1CCCC1=O)c1cnc(NCc2cc(Cl)ccc2Cl)nc1NC1CCNCC1,0
7,O=c1cc(N2CCOCC2)nc2n(Cc3cccc(Cl)c3)ccn12 [GSK2296823],1
8,Nc1n[nH]c2nnc(-c3ccccc3)cc12 [SB-517389],11
9,O=C(Nc1n[nH]c2nc(-c3ccco3)c(Br)cc12)c1ccc(CN2CCCC2)cc1.O=C(O)[C@H](O)[C@@H](O)C(=O)O [SB-742352],0
10,Nc1nc(-c2cccnc2)c(-c2ccnc3ccccc23)s1 [GW684083],0
11,c1ccc(-c2ccc3c(-c4ccnc(Nc5ccc6c(c5)OCCO6)n4)cnn3n2)cc1 [GW818941],0
12,Nc1nc(-c2ccc3c(N)n[nH]c3c2)cc(N2CCC[C@@H](C(=O)Nc3ccccc3)C2)n1.O=C(O)C(F)(F)F.O=C(O)C(F)(F)F [GSK2288359],0
13,COC(=O)c1cccc(NC(=O)NCCNc2ccnc(Nc3ccc(F)cc3)n2)c1 [GSK1379883],0
14,COC(=O)c1c(-c2ccccc2)c2cc(Cl)ccc2c(=O)n1Cc1ccc(S(C)(=O)=O)cc1,0
15,FC(F)(F)c1ccc(-c2cc(-c3c[nH]nc3-c3ccccn3)ccn2)cc1 [GW599550],0
16,COc1ccc(NC(=O)c2ccc(-c3cc(-c4nnc(C)o4)ccc3C)cc2)cc1 [GW595885],2
17,COc1ccc(-c2nc3n(c2-c2ccncc2)CCC3)cc1 [SKF-104493],0
18,Cl.Cl.c1ccc(-c2cc3ccncc3cc2OC2CCNCC2)cc1 [GSK1122999],12

row,Compound,%Inh [%]
1,CS(=O)(=O)CCNCc1nc(-c2ccc3ncnc(Nc4ccc(OCc5cccc(F)c5)c(Cl)c4)c3c2)cs1.Cl [GW583340],0
2,Cn1ccc2ncnc(Oc3ccc(NC(=O)Nc4cccnc4)c(Cl)c3)c21,6
3,Fc1cccc(COc2ccc(Nc3ncnc4sc(-c5ccc[nH]5)cc34)cc2Cl)c1 [GW707818],0
4,Cl.Cn1ccc(-c2cccc(Nc3ccnc4cc(-c5nccs5)ccc34)c2)n1 [GW525701],17
5,CS(=O)(=O)CCNCc1ccc(-c2ccc3ncnc(Nc4ccc(OCc5ccccc5)c(Cl)c4)c3c2)o1.Cl [GW574783],7
6,COc1ccc(Nc2nccc(N3CCC(NC(=O)Nc4ccc5c(c4)OCO5)C3)n2)cc1 (centres unmarked) [GSK1379745],9
7,Fc1cccc(COc2ccc(Nc3ncnc4nn5ccccc5c34)cc2Cl)c1 [GW689066],0
8,Cc1ccc(O)cc1Nc1cc(C(F)(F)F)nc2ccc(-c3ccncc3)cc12 [GW630823],92.1
9,Cl.Fc1ccccc1COc1ccc(Nc2ncnc3ccc(-c4nnc(C(F)(F)F)o4)cc23)cc1Cl [GW424170],5
10,Clc1ccc(-c2cc(-c3c[nH]nc3-c3ccccn3)ccn2)cc1 [GW681251],0
11,C[C@H]1CC[C@@H](C(=O)Nc2ccccc2)CN1c1cc(-c2ccc3c(N)n[nH]c3c2)nc(N)n1 [GSK2283293],11
12,Oc1ccc2ncnc(Nc3ccc(OCc4ccccc4)cc3)c2c1 [GI262866],0
13,N#Cc1ccc(Oc2ccc(Nc3ncnc4cc[nH]c34)cc2Cl)cc1,0
14,CC(C)(C)c1ccc(-n2cnc3c(N)ncnc32)cc1 [SKF-97263],12
15,Cc1ccc(C)c(NC(=O)NCCNc2ccnc(Nc3ccc(F)cc3)n2)c1 [GSK1379878],0
16,CCn1c(-c2ccncc2)nc2cnccc21 [SB-735216],7
17,COc1ccc(NC(=O)Nc2ccc(C)c(-c3ccc(C(=O)Nc4ccncc4)cc3)c2)cc1 [GSK1398475],3
18,Clc1cc(Nc2ncnc3cc[nH]c23)ccc1OCc1ccccn1,0

# — article PMC5540273 (PLoS ONE, 2017)
